Assay outcomes as filed in PubChem.
Only some compounds are listed: those with a hit (about 2.4% of all), similar ones and a draw of the others.
Rpn11 inh – Rpn11 (PSMD14) deubiquitinase inhibitors, primary screen, biochemical, fluorescence polarization, uHTS; 360,000 tested, 0.59% active; human 26S proteasome, Ub4-pepOG fluorescence polarization; 20S core pre-blocked with epoxomicin; inhibition, % at 20 µM; 26S proteasome non-ATPase regulatory subunit 14 (Homo sapiens), O00487;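 active = inhibition at 20 µM, scaled to each plate's controls, above about 33%, limit read from the data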
PP1 inh – PP1-alpha phosphatase inhibitors, primary screen, counter-screen for PP5 inhibitor project, biochemical, fluorescence, OMFP substrate, single point; Serine/threonine-protein phosphatase PP1-alpha catalytic subunit (Homo sapiens), P62136; 320,000 tested, 0.9% active; inhibition, % at 6.7 µM; purified PP1alpha; AID 2235, 2010;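 active = inhibition above the mean inhibition of all tested compounds plus 3 SD, computed separately for each screening campaign, cut at about 15% in these data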
Target sequence (P62136 whole entry, looked up): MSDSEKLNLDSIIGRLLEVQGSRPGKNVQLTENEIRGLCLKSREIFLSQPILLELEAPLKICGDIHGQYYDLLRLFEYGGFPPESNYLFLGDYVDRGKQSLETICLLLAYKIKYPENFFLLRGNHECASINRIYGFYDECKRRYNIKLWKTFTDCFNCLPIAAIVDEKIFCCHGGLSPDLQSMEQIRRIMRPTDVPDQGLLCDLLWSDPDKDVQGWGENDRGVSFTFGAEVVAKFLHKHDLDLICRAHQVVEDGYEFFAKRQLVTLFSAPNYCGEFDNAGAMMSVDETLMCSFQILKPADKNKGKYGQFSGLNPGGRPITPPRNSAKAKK
PREPL inhibitor – PREPL enzyme inhibitors, primary screen, biochemical, fluorescence polarization; 320,000 tested, 0.68% active; inhibition, % at 5.96 µM; recombinant PREPL, fluorescence polarization activity-based probe; AID 2751, 2010; in the data active = inhibition above about 43%
PP5 primary – PP5 phosphatase inhibitors, primary screen, biochemical, fluorescence; inhibition, % at 6.7 µM; AID 1987, 2009; purified PP5c, OMFP substrate fluorescence; 320,000 tested, 0.18% active; Serine/threonine-protein phosphatase 5 (Homo sapiens), P53041;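 active = inhibition above the campaign's mean inhibition across all tested compounds plus 3 SD, cut at about 9.5% in these data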
NadD inh – inhibitors of S. aureus NadD, primary screen, biochemical, colorimetric, uHTS | 360,000 tested, 0.78% active | purified NadD enzyme, colorimetric absorbance read-out | inhibition, % at 20 µM | Nicotinate-nucleotide adenylyltransferase NadD (Staphylococcus aureus N315); in the data active = inhibition above about 26%
PP1 confirm – PP1 phosphatase inhibitors, confirmation, biochemical, fluorescence, OMFP substrate, triplicate; shares compounds with PP1 inh; purified PP1alpha; inhibition, % at 6.7 µM; 1,900 tested, 52% active;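 active = mean PP1 inhibition above a set limit taken from the earlier primary screen, cut at about 15% in these data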
PP5 counter – PP5 phosphatase inhibition by PP1 hits, confirmation, counter-screen for PP1 inhibitor project, biochemical, fluorescence, triplicate. purified PP5c, OMFP fluorescence. 1,900 tested, 4% active. shares compounds with PP1 inh. inhibition, % at 6.7 µM. AID 2360, 2010;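 active = mean PP5 inhibition over triplicate wells above about 9.5% taken from the earlier PP1 screen, limit read from the data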
Hits are given with their value; . = inactive; / = not tested or not shown.

SMILES | Rpn11 inh | PP1 inh | PREPL inhibitor | PP5 primary | NadD inh | PP1 confirm | PP5 counter
CC1=C/C(=C\C=C(C#N)C#N)N(C)c2ccccc21 | / | . | . | . | . | / | /
CC(Sc1ccc(S(=O)(=O)N(C)C)cn1)C(=O)NC1CCCC1 (centres undefined) | . | . | . | . | . | / | /
CCOC(=O)N1CCN(C(=O)c2cn(C)c3ccc(S(=O)(=O)N(C)C4CCCCC4)cc3c2=O)CC1 | . | . | . | . | . | / | /
Cc1cc(C)c(C(=O)COC(=O)c2ccc(NC(=O)CC#N)cc2)cc1C | . | . | . | . | . | / | /
CCc1nnc(NC(=O)c2sc3nc4c(cc3c2N)CCCCCC4)s1 | . | 22 | . | . | . | 29 | .
COc1ccc(C)cc1NC(=O)C1CCCN(S(=O)(=O)c2cccc3cccnc23)C1 (centres undefined) | . | . | . | . | . | / | /
COc1ccc(-c2csc(C(C)(O)c3ccccc3)n2)cn1 (centres undefined) | . | / | / | / | . | / | /
C/C(=N\NC(=O)c1ccco1)c1cc(Cl)sc1Cl | . | . | . | . | . | / | /
CCOc1ccc(N(CC(=O)N2CCN(C(=O)CN(c3ccc(OCC)cc3)S(C)(=O)=O)CC2)S(C)(=O)=O)cc1 | . | . | . | . | . | / | /
Oc1cccc2ccc(/C=C/c3cccs3)nc12 | . | 24 | . | . | . | 19 | .
Cc1ccc(C)c(N(CC(=O)NC2CCCCC2)C(=O)c2csnn2)c1 | . | . | . | . | . | / | /
Cc1cccc(C)c1NC(=O)CNC(=O)c1ccc(NS(=O)(=O)c2ccc3[nH]c(=O)[nH]c3c2)cc1 | . | 93 | . | . | . | . | .
CC(C)OC(=O)CC(=O)c1sc2nc3c(cc2c1N)CN(C)CC3 | / | 23.3 | . | . | / | . | 20.0
C#CCn1c(=NC(=O)c2cc(Cl)sc2Cl)sc2cc(S(N)(=O)=O)ccc21 | . | 19.1 | . | . | . | 25.4 | .
CCNC(=O)C1(C)CCCN1C(=O)c1cnc2ccccc2n1 (centres undefined) | . | / | / | / | . | / | /
CN(C)CCNC(=O)c1ccc2nc([C@@H]3O[C@H](CO)[C@H](O)[C@H](O)[C@H]3O)[nH]c2c1 | . | / | / | / | . | / | /
CCCC(=O)NC(c1ccc(C)cc1)c1ccc2cccnc2c1O (centres undefined) | . | 23 | . | . | . | 18 | .
CC(C)(C)OC(=O)NCCCCCNC(=O)c1[nH]cnc1C(=O)N[C@@H](Cc1ccccc1)C(=O)OC(C)(C)C | . | / | . | / | . | / | /
CCOc1cc(/C=N/Nc2nc(N3CCCC3)nc(N3CCCC3)n2)ccc1O | . | . | . | . | . | / | /
CC1Cc2cc(/C(O)=C3/C(=O)C(=O)N(CCCn4ccnc4)C3c3ccc(Br)cc3)ccc2O1 (centres undefined) | . | 26 | . | . | . | 31 | .
COc1ccc(-c2c(C#N)c(SCC(=O)c3cc4ccccc4oc3=O)nc(C)c2C(=O)Nc2ccccc2)cc1 | . | . | . | . | . | / | /
CC1(C)C=C2C(=NN(c3ccccc3)C(N)=C2C#N)CO1 | . | 33 | . | . | . | . | 59
C#CCOCCOCCOCCNc1nc(N2CCN(C(=O)C([C@@H](C)CC)n3cc(C(N)COC(=O)C(F)(F)F)nn3)CC2)nc(N2CCN(C(=O)[C@H](Cc3cc4ccccc4[nH]3)n3cc(C(N)CO)nn3)CC2)n1 (some centres undefined) | / | . | . | . | / | / | /
O=C(CCN1C(=O)/C(=C\c2cccs2)SC1=S)Nc1nccs1 | / | . | . | . | . | / | /
CCCCCOc1ccc(C2C(C(=O)c3ccc(C)o3)=C(O)C(=O)N2c2cc(C)on2)cc1 (centres undefined) | . | 24 | . | . | . | 32 | .
SMILES | Rpn11 inh | PP1 inh | PREPL inhibitor | PP5 primary | NadD inh | PP1 confirm | PP5 counter
COc1ccc(CN2C(=O)Cc3c2nc(N)c2c(N)nc(N4CCOCC4)c(C#N)c32)cc1 | . | 18 | . | . | . | . | 14
CCNc1nc(NCC)nc(C(=O)NN)n1 | . | 24 | . | . | . | . | .
O=C(Nc1ccccc1)c1ccc2nc(-c3ccco3)c(-c3ccco3)nc2c1 | . | 21.3 | . | . | . | . | .
Cc1nc(Nc2cnc(/C=C/c3cc(C(=O)Nc4cccc(C(F)(F)F)c4)ccc3C)cn2)cc(N2CCNCC2)n1 | / | 23 | . | . | / | . | .
O=C1OC(c2ccccc2)c2ccc3ccccc3c21 (centres undefined) | . | 19 | . | . | . | . | .
COc1ccc(/C=N/N=C/c2ccc(OC)c(OC)c2)cc1OC | . | . | . | . | . | / | /
CC(=O)c1ccc(NC(=S)NC(=O)/C=C/c2ccco2)cc1 | . | 23 | . | . | . | 29 | .
CNC(=O)COC(=O)/C=C/c1nc2ccccc2s1 | . | . | . | . | . | / | /
CCn1c(SCc2nc3scc(-c4ccccc4)c3c(=O)[nH]2)nnc1-c1cccs1 | . | . | . | . | . | / | /
CC(=O)N1CCN(c2ccc(NCc3ccccc3)cc2)CC1 | . | . | . | . | . | / | /
COc1ccc(/C(C)=N/Nc2ccc(C(=O)O)cc2)c(OC)c1 | . | . | . | . | . | / | /
CCCC(=O)NC(c1ccc2c(c1)OCO2)c1cc(Cl)c2cccnc2c1O (centres undefined) | . | 19.9 | . | . | . | 24.1 | .
Cc1ccc(C)c(NS(=O)(=O)c2ccc3c(c2)Cc2cc(S(=O)(=O)Nc4cc(C)ccc4C)ccc2-3)c1 | . | . | . | . | . | / | /
CCCCCCOc1ccc(/C(C)=N/NC2=NCCN2)cc1 | . | 20.5 | . | . | . | . | .
O=C(COc1ccc(F)cc1Cl)Nc1nc(-c2ccccn2)cs1 | . | 42.4 | . | . | . | 42.5 | .
COC(=O)CCC(=O)OC1(C)C(=O)C2=CN(c3ccc(OC)cc3)C(c3ccc(OC)cc3)=CC2=C(Br)C1=O (centres undefined) | . | 20 | . | . | . | 16 | 20
Cc1ccc(NS(=O)(=O)c2cc(C(=O)Nc3cccc(N(C)S(C)(=O)=O)c3)ccc2C)c(C)c1 | . | . | . | . | . | / | /
CC(C)(C)n1nnnc1C(c1ccccc1)N1CCN(c2ncccc2C(F)(F)F)CC1 (centres undefined) | / | / | / | / | . | / | /
O=C(NNC(=O)c1cc([N+](=O)[O-])ccc1Cl)c1cccs1 | . | . | . | . | . | / | /
CCCCNC(=O)C1(C)CCC(=O)N1CCOC (centres undefined) | . | / | / | / | . | / | /
Cc1cccc(C(=O)NC(C(=O)Nc2nc(-c3ccccn3)cs2)C(C)C)c1 (centres undefined) | . | 20.6 | . | . | . | 24.9 | .
